Bioassay records deposited in PubChem BioAssay by several laboratories.
Sampled rows, rich in hits. Any-hit rate of the full collection: about 3.9%.
BH1578 lux ind: inducers of Vibrio cholerae quorum light production without autoinducers. hit rate 0.16% among 350,000. AID 588436. V. cholerae BH1578 lux reporter, luminescence, 6 h. activation, % at 18.7 µM; in the data active = activation mostly above about 9.7%, no sharp cut-off; inconclusive = no clear call, values can overlap the other calls; inactive = mostly below about 3.7%
BoNT A protease: inhibitors of Botulinum neurotoxin A light chain protease. multiplex microsphere protease substrate cleavage, flow cytometry. inhibition, % at 10 µM. hit rate 0.17% among 360,000; note: plate controls were buffer without enzyme for full effect and enzyme alone for no effect
MazEF act: activators of E. coli MazEF toxin-antitoxin RNase | P0AE70 | FAM/BHQ RNA-DNA oligo cleavage fluorescence, 5 h | activation, % at 20 µM | hit rate 0.32% among 350,000 | AID 504720; in the data active = activation above about 50%
Target sequence (P0AE70 whole entry, looked up): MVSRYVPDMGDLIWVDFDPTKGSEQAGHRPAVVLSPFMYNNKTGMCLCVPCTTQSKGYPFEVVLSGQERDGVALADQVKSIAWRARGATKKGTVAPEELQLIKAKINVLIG
Autofluor counter: flagged as autofluorescent in microsphere protease counterscreen. hit rate 3.1% among 360,000. fluorescence intensity (test concentration not listed). compound autofluorescence counterscreen, microsphere flow cytometry; active compounds read high; in the data active = fluorescence intensity above about 16000; inconclusive = no clear call, values can overlap the other calls
Anthrax LF prot: blocks Bacillus anthracis lethal factor protease. P15917. multiplex microsphere protease cleavage assay, LF. inhibition, % at 10 µM. hit rate 0.12% among 360,000. AID 588501; note: plate controls were buffer without enzyme for full effect and enzyme alone for no effect
BoNT F protease: inhibitors of Botulinum neurotoxin F light chain protease. Multiplex microsphere protease cleavage assay, flow cytometry. inhibition, % at 10 µM. hit rate 0.22% among 360,000. AID 588497; in the data active = inhibition above about 35%, passing the limit was not always enough; inconclusive = no clear call, values can overlap the other calls; note: plate controls were buffer without enzyme for full effect and enzyme alone for no effect
* marks the source's active call; other numbers are inactive results. Cut-off read from the data, not from the text of the source, unless noted: active = inhibition above about 30%; inconclusive = no clear call, values can overlap the other calls; inactive = below that.

Screening COc1ccc(C(C)=O)cc1COc1ccc(F)cc1 returned BH1578 lux ind 0.4, BoNT A protease -1.4, MazEF act -4.5, Autofluor counter 4939, Anthrax LF prot 1.3 and BoNT F protease -2.7.
O=C(c1ccncc1)c1ccc(N2CCN(C3CC(=O)N(Cc4cccs4)C3=O)CC2)cc1 (centres undefined) was read as BH1578 lux ind -0.2, BoNT A protease -1.6, MazEF act -4.7, Autofluor counter 5581, Anthrax LF prot -0.8 and BoNT F protease -12.5.
For CC(C)OC(=O)c1c(NC(=O)CCn2nnc3ccccc32)sc2c1CCCC2 the results were BH1578 lux ind -3.1, BoNT A protease inconclusive, MazEF act -11.0, Autofluor counter 20341*, Anthrax LF prot 1.2 and BoNT F protease -2.0.
Screening COc1cccc(C(O)c2nc(-c3ccccc3)cs2)c1 (centres undefined) returned BH1578 lux ind 0.3, BoNT A protease 0.2, Autofluor counter 3788, Anthrax LF prot 0.0 and BoNT F protease 0.3.
For O=C(NCc1ccc(F)cc1)c1cc(S(=O)(=O)N2CCCCC2)ccc1N1CCOCC1 the results were BH1578 lux ind -0.3, BoNT A protease -0.3, MazEF act -5.2, Autofluor counter 4209, Anthrax LF prot -4.0 and BoNT F protease -7.0.
`CC(C#N)(NC(=O)CN1CCN(S(=O)(=O)c2ccccc2Cl)CC1)C1CC1` (centres undefined) gave BH1578 lux ind -0.7, BoNT A protease -0.2, MazEF act 0.9, Autofluor counter 4122, Anthrax LF prot -0.9 and BoNT F protease -4.1.
Screening CCCCn1c(N)c(N(CC(C)C)C(=O)c2ccc(OCC3CCCO3)cc2)c(=O)[nH]c1=O (centres undefined) returned BH1578 lux ind inactive, BoNT A protease -0.6, MazEF act -2.7, Autofluor counter 4359, Anthrax LF prot 7.1 and BoNT F protease 9.5.
For O=C1CCC([N+](=O)[O-])C(c2ccccc2F)N1 (centres undefined) the results were BH1578 lux ind inactive, BoNT A protease -2.9, MazEF act -20.3, Autofluor counter 3634, Anthrax LF prot -5.5 and BoNT F protease -10.6.
Screening COc1cccc(C(CC(=O)Nc2cccc3ccccc23)NC(=O)c2ccccc2)c1 (centres undefined) returned BH1578 lux ind inactive, BoNT A protease 5.2, MazEF act -3.2, Autofluor counter 19845*, Anthrax LF prot -7.3 and BoNT F protease 10.5.
CCOC(=O)c1c(C)oc2cc(Br)c(OC)cc12 was read as BH1578 lux ind inactive, BoNT A protease -2.8, MazEF act 6.6, Autofluor counter 25149*, Anthrax LF prot -0.8 and BoNT F protease -4.0.
O=C(CCCCCn1c(SCC(=O)c2ccccc2)nc2ccccc2c1=O)NCc1ccco1 was read as BH1578 lux ind -1.8, BoNT A protease -0.4, MazEF act -8.7, Autofluor counter 16253*, Anthrax LF prot -3.0 and BoNT F protease -1.4.
Screening O=[N+]([O-])c1ccc(S(=O)(=O)NN=C2CCCCC2)cc1 returned BH1578 lux ind inactive, BoNT A protease 0.2, MazEF act 118.9*, Autofluor counter 2813, Anthrax LF prot 1.8 and BoNT F protease 4.1.
Screening CCOC(=O)c1c(-c2ccccc2)nc2ccc(C)cn12 returned BH1578 lux ind inactive, BoNT A protease inconclusive, MazEF act 2.5, Autofluor counter 19967*, Anthrax LF prot 2.2 and BoNT F protease 0.4.
`COc1ccccc1NC(=O)Cc1csc(NC(=S)Nc2ccc(C)cc2)n1` gave BH1578 lux ind inactive, BoNT A protease -0.6, MazEF act 4.5, Autofluor counter 16561*, Anthrax LF prot -1.5 and BoNT F protease -1.6.
For Cc1ccc(NC2=CC(=O)C(=O)c3ccccc32)cc1 the results were BH1578 lux ind inactive, BoNT A protease -0.7, MazEF act 4.3, Autofluor counter 16510*, Anthrax LF prot -1.5 and BoNT F protease -5.1.
Screening CC(C)C1Cc2[nH][nH]c(=O)c2C(C2CC2)O1 (centres undefined) returned BoNT A protease 0.6, Autofluor counter 6173, Anthrax LF prot -4.6 and BoNT F protease -6.0.
For CCc1cccc(C)c1NC(=S)NCc1ccc2c(c1)cc(C)n2C the results were BH1578 lux ind -0.2, BoNT A protease 56.7*, MazEF act 8.1, Autofluor counter 1803, Anthrax LF prot -101.1 and BoNT F protease -141.0.
`CCCCS/C(=C(/C#N)C(N)=O)c1cc2c([nH]1)CCCC2` gave BH1578 lux ind inactive, BoNT A protease inconclusive, MazEF act 6.6, Autofluor counter 22456*, Anthrax LF prot -3.1 and BoNT F protease -0.5.
Cc1ccc(N(CC(=O)NCc2ccc(F)cc2)C(=O)c2snc(C(N)=O)c2N)cc1C was read as BH1578 lux ind -0.5, BoNT A protease -1.2, MazEF act 17.5, Autofluor counter 3167, Anthrax LF prot 6.9 and BoNT F protease 3.3.
Screening CCCSC1=C(C#N)C(c2ccccc2OCC)CC(=O)N1 (centres undefined) returned BH1578 lux ind 6.1, BoNT A protease -3.4, MazEF act 4.0, Autofluor counter 23587*, Anthrax LF prot -2.4 and BoNT F protease -7.4.
`O=C(Cn1c(=O)n(CC(=O)N2CCCCC2)c(=O)c2sccc21)NCc1ccccc1` gave BH1578 lux ind inactive, BoNT A protease -1.2, MazEF act 0.3, Autofluor counter 5127, Anthrax LF prot -2.0 and BoNT F protease 5.5.
`COC(=O)c1c(C)oc(C)c1S(=O)(=O)NCc1ccco1` gave BH1578 lux ind inactive, BoNT A protease inconclusive, MazEF act 9.7, Autofluor counter 4873, Anthrax LF prot -15.7 and BoNT F protease inconclusive.
`CCCn1c(C)cc(C(=O)COc2ccc(-c3nnco3)cc2)c1C` gave BH1578 lux ind -1.4, BoNT A protease -0.1, MazEF act -9.0, Autofluor counter 4833, Anthrax LF prot -3.6 and BoNT F protease -7.4.
c1ccc(CN2CCN(Cc3c[nH]c4ccccc34)CC2)cc1 was read as BH1578 lux ind inactive, BoNT A protease -1.1, MazEF act 3.0, Autofluor counter 3861, Anthrax LF prot 16.0 and BoNT F protease inconclusive.
Screening CC1(NC(=O)c2cc(S(=O)(=O)N3CCCCC3)ccc2Cl)CCS(=O)(=O)C1 (centres undefined) returned BH1578 lux ind -2.0, BoNT A protease -1.8, MazEF act -1.1, Autofluor counter 24171*, Anthrax LF prot -0.2 and BoNT F protease -0.7.
`Cn1c(=O)c2c(nc(N3CCCCC3)n2CCSc2nc3ccccc3s2)n(C)c1=O` gave BH1578 lux ind inactive, BoNT A protease -0.4, MazEF act -8.3, Autofluor counter 16274*, Anthrax LF prot 0.0 and BoNT F protease -3.6.
For CC1(C(=O)NCc2cccs2)Cc2c(-c3ccc(C(N)=O)cc3)ccnc2O1 (centres undefined) the results were BH1578 lux ind -0.4, BoNT A protease -0.5, Autofluor counter 2826, Anthrax LF prot -2.6 and BoNT F protease -1.8.
